Hits are enriched below; roughly 14% of the tested compounds scored in any of these assays.
Pf growth 96h: inhibits malaria parasite growth, 96 h | P. falciparum luciferase reporter growth, 96 h | Potency, µM (doses to about 28.7 µM), for inactives: top-dose activity change, negative = inhibition, usual class: inhibitors | 6.9% of 320,000 active; further: potency means the concentration at half of the fitted maximal effect
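P. falciparum expressing integrated firefly luciferase grown in erythrocytes (2% hematocrit, 0.05% parasitemia final) with compounds for 96 hours at 37 C, 5% CO2. Growth inhibition read as loss of luminescence after adding luciferase detection reagent.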
Sm TGR block: blocks Schistosoma mansoni thioredoxin glutathione reductase. 3% of 360,000 active. Q962Y6. purified TGR, DTNB reduction, TNB absorbance 405 nm. AID 485364. Potency, µM (series often up to 114 µM), inactives show at the highest dose activity change, negative = inhibition, most hits filed as inhibitors; further: potency means the concentration at half of the fitted maximal effect; nearly all actives have a fitted effect of over 60% in size
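First, TGR (20 nM dispensed) and NADPH were mixed with compound. Second, a 15 min room-temperature incubation followed. Third, further NADPH and then DTNB were added to start the reaction. Finally, TNB absorbance was monitored kinetically.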
FBPA Giardia inh: blocks Giardia fructose-bisphosphate aldolase activity; A8B2U2; purified Giardia FBPA; Potency, µM (titrated, usually from 59.6 µM), for the others: at the highest dose activity, negative = inhibition, hits mostly inhibitors; 0.71% of 290,000 active; further: potency means the concentration at half of the fitted maximal effect; nearly all actives have a fitted effect of over 55% in size
Target sequence (A8B2U2 whole entry, looked up): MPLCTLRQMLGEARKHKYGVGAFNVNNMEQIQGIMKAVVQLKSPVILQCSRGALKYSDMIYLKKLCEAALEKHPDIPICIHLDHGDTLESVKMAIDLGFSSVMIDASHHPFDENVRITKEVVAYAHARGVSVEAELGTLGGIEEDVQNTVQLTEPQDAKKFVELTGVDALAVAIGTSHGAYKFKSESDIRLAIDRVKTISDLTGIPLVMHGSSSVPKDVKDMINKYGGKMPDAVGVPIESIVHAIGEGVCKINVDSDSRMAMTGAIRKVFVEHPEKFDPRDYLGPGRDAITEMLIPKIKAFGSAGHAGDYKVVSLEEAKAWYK
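Giardia FBPA (40 nM reagent) was preincubated 10 min at RT with compound (up to 57.5 uM final), then substrate plus GAPDH/TPI/NAD/arsenate coupling system with diaphorase/resazurin was added; resorufin fluorescence (525/598 nm) was read after 20 min.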
Pf growth 48h: inhibits P. falciparum growth in the first generation, 48 h | P. falciparum luciferase growth in erythrocytes, 48 h | Potency, µM (highest dose often 28.7 µM), without a hit: at the highest dose activity change, negative = inhibition, most hits filed as inhibitors | 5.9% of 310,000 active; further: potency means the concentration at half of the fitted maximal effect
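Luciferase-expressing parasites in RBCs, 2% Hct / 0.1% parasitemia final; RPMI 1640 + 0.5% Albumax; 37 C, 5% CO2, one generation; luminescence read-out, lower signal = inhibition.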
HCMV antiviral: human cytomegalovirus inhibition; HFF cells, HCMV-luciferase reporter, 72 h; stronger effect = lower value; activity change, negative = inhibition, % at 57.5 µM; 4.5% of 410,000 active; AID 1259415; in the data active means activity change below about -60%; inconclusive means no clear call, values can overlap the other calls; inactive means above about -39%
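Cell-based, HFFs, 1000 cells/well, 16 h 37C; cpds in DMSO + HCMV-luc, MOI 1 PFU/cell; 72 h 37C; OneGlo luminescence after 5 min RT; norm. to buffer vs Salinomycin 10uM.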
The depositor's hits bear a star; ? = inconclusive; nt = no result shown; [ ] = another dose, or the depositor's remark. Unless noted, the call rests on the fitted dose curve; in most records, active means well fitted curve in the direction sought with a large enough effect; inconclusive means small, poorly fitted or top-dose-only effect, or another doubt; inactive means no such curve, though single readings can be large; an effect the other way counts as inactive or inconclusive. On the % scale 0 is the no-effect control and ±100 the full control effect.

SMILES | Pf growth 96h | Sm TGR block | FBPA Giardia inh | Pf growth 48h | HCMV antiviral
Cc1ccc2nc(-c3ccc(Cl)c(NC(=O)COc4ccc(C(C)C)cc4)c3)oc2c1 | nt | -14% | nt | nt | 34
CCCCN(C)C(=O)c1ccc2c(c1)NC(=O)C(CC(C)C)N2 (centres undefined) | nt | -8% | nt | nt | 22
C/C(=N\NC(=O)c1ccc(NS(=O)(=O)c2cccs2)cc1)c1ccccn1 | 12µM* | -10% | ? | ? | nt
CCCC(C)NC(=O)C1CC(=O)N(CCc2ccc(F)cc2)C1 (centres undefined) | 0.93µM* | -20% | 12% | 0% | 51
COCCNCc1nc2sc(C)c(-c3ccccc3)c2c(=O)[nH]1 | 2% | 1% | ? | 4% | -101*
O=S(=O)(c1ccc(F)cc1)N1CCN(C(=S)NCC2CCCO2)CC1 (centres undefined) | 2.1µM* | -1% | nt | 2.6µM* | 47
COc1ccc(-c2cn[nH]c2-c2ccc(O)cc2O)cc1 | ? | 15% | 8% | ? | -88*
Cc1oc(C(C)(C)C)cc1C(=O)NC(Cc1ccccc1)C(=O)O (centres undefined) | ? | 0% | 13% | 19% | -77*
Cc1nc(Nc2ccccc2)c2nc(-c3ccccc3)n(CCN3CCOCC3)c2n1 | nt | nt | -10% | nt | nt
COc1ccccc1S(=O)(=O)CC(O)COc1ccccc1Cl (centres undefined) | 32% | -24% | 1% | -13% | ?
COc1ccc(C2c3cc(OC)c(OC)cc3Cc3c4cc(OC)c(OC)cc4cc[n+]32)cc1OC (centres undefined) | nt | nt | 1% | nt | nt
Cc1oc2ccc(O)c(CN3CCCCCC3)c2c1C(=O)Nc1cccc(Cl)c1C | nt | 4% | nt | nt | -100*
C=C(C)C(=O)/C=C/c1ccc(Br)cc1 | nt | nt | 0% | nt | nt
Cc1nnc2c3ccccc3nc(N3CCN(c4ccccc4)CC3)n12 | nt | 19% | nt | nt | -7
O=C(CN(C(=O)c1cccc([N+](=O)[O-])c1)C1CCCCC1)Nc1ccc(Cl)c([N+](=O)[O-])c1 | ? | 3% | 0% | 1.9µM* | 17
COCCCn1c(SCC(=O)N2CCCC2=O)nc2ccccc2c1=O | nt | nt | nt | nt | -29
CC1CCN(CC(=O)Nc2ccccc2-c2ccccc2)CC1 | ? | 0% | -5% | ? | -13
Cc1nc([N+](=O)[O-])cn1-c1ccc(N)cc1 | 12µM* | -7% | 5% | 5% | -21
CC(C)N1CCC(C)(C(=O)Nc2ccc(-n3cccc3)cc2)C1 (centres undefined) | nt | nt | nt | nt | -3
CCC(C)(C)n1nnnc1C(c1cc2cccc(C)c2[nH]c1=O)N1CCCC1 (centres undefined) | -8% | 10µM* | -19% | ? | 5
CC(=O)N1CCc2c(sc(NC(=O)CSc3ccc(F)cc3)c2-c2nc3ccccc3s2)C1 | nt | -6% | nt | nt | -96*
COc1ccc2cc(/C=C3\SC(=S)NC3=O)c(N3CCOCC3)nc2c1 | ? | -2% | 8% | ? | -88*
CCOC(=O)C1=NNC(C(=O)c2ccc(C)cc2)C1c1ccc(OC)cc1 (centres undefined) | nt | -2% | -6% | 12µM* | -39
O=[N+]([O-])c1ccc(COc2ccc(CN3CCCC3)cc2)cc1 | nt | nt | nt | nt | -8
CCc1nnc(NC(=O)c2ccc(S(=O)(=O)N(CC)CC)cc2)s1 | 23% | -14% | 8% | 10% | 38
SMILES | Pf growth 96h | Sm TGR block | FBPA Giardia inh | Pf growth 48h | HCMV antiviral
C(=N\Nc1nc2ccccc2[nH]1)/c1ccncc1 | 0% | 16% | 3% | ? | 24
CC1CCCCC1NC1CCN(C)CC1 (centres undefined) | 9.3µM* | -15% | -56% | -7% | 10
O=c1c(N=Nc2ccc(O)cc2)c(-c2ccccc2)[nH]n1-c1ccc([N+](=O)[O-])cc1 | 11% | 12% | 13% | 11% | -12
O=C(c1ccco1)N1CCN(Cc2cc(=O)c(OCc3ccccc3)co2)CC1 | ? | -25% | nt | 31% | -27
C/C(CC(=O)Nc1cc(Cl)ccc1Cl)=N\NC(N)=S | ? | 4% | ? | ? | -5
COC(=O)C1=C(c2ccc(F)cc2OCc2ccccc2)C[C@@H]2CC[C@H]1N2C(=O)N1CCC(C)CC1 | ? | -2% | nt | 7.4µM* | nt
Cc1ccc(C(=O)NCN2CCN(c3ccccc3)CC2)cc1 | 18% | ? | nt | 9% | -6
C/C(Nc1ccc(Cl)c(Cl)c1)=C1/CCOC1=O | nt | nt | nt | nt | 3
COc1cccc(NC(=O)CSc2nc(O)c(C)c(=O)n2-c2ccc(C)cc2)c1 | 10µM* | 1% | 0% | -5% | -2
CCN(CC)C(=O)c1cccc(-c2csc(C(O)c3ccc(F)c(OC)c3)n2)c1 (centres undefined) | nt | nt | nt | nt | -62*
COC(=O)c1ccccc1NC(=O)CCC(=O)N1CCOc2ccccc21 | nt | 3% | nt | nt | -4
Cn1nnnc1SCC(=O)Nc1ccc(C(=O)N2CCN(Cc3ccccc3F)CC2)cc1 | -20% | 2% | nt | ? | -1
CCCCCCCCCCC(C)=O | nt | nt | 8% | nt | nt
CC(=O)c1ccc(OCCCN2CCCCC2)cc1 | 19% | 1% | ? | nt | 63
CCOC(=O)C(O)(c1ccc(NC(=O)c2ccc(Cl)c(Cl)c2)cc1)C(F)(F)F (centres undefined) | ? | 10% | -24% | 9.3µM* | -14
CC(C)C(C(=O)N1CCOCC1)N1C(=O)c2ccccc2C1=O (centres undefined) | 10µM* | ? | 2% | 12% | 15
CCOc1ccc(CCNC(=O)c2ccc3c(c2)NC(=O)C2CCCN32)cc1OCC (centres undefined) | 9.3µM* | 50µM* | -7% | 5.2µM* | nt
C#CCNC(=O)C1=C[C@@H](C2CCCCC2)C[C@@H](OCCCCO)O1 | ? | 13µM* | -29% | ? | -15
COc1cccc(N(CC(=O)N2CCN(C)CC2)S(=O)(=O)c2ccc(C)cc2)c1 | 12µM* | 17% | 5%[12.9 µM] | -10% | -4
Nc1cc(Nc2ccccc2)ccn1 | ? | 6% | nt | ? | -25
CCCCc1ccc(NC2=NCC(=O)N2CCc2ccccc2)cc1 | ? | 6% | -15% | ? | 5

High-throughput results: PubChem, National Center for Advancing Translational Sciences (NCATS)
